Measured values: PubChem BioAssay (NCATS)
Inconclusive results are not listed. Calls of active or inactive are those of the source. Calls come from the whole dose curve; as a rule, active = well fitted curve in the direction sought with a large enough effect; inconclusive = small, poorly fitted or top-dose-only effect, or another doubt; inactive = no such curve, though single readings can be large; an effect the other way counts as inactive or inconclusive.

Legend:
[1] = target: Rap guanine nucleotide exchange factor 3 (Homo sapiens) (UniProt O95398); assay: Confirmatory qHTS for agonist of cAMP-regulated guanine nucleotide exchange factor 3 (EPAC1) (AID 1645881);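 note: EPAC1 catalysed release of BODIPY-GDP from Rap1B seen as fluorescence loss; nearly all actives have a fitted effect of over 75% in size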
Rap guanine nucleotide exchange factor 3 (Homo sapiens), sequence (O95398 whole entry, looked up): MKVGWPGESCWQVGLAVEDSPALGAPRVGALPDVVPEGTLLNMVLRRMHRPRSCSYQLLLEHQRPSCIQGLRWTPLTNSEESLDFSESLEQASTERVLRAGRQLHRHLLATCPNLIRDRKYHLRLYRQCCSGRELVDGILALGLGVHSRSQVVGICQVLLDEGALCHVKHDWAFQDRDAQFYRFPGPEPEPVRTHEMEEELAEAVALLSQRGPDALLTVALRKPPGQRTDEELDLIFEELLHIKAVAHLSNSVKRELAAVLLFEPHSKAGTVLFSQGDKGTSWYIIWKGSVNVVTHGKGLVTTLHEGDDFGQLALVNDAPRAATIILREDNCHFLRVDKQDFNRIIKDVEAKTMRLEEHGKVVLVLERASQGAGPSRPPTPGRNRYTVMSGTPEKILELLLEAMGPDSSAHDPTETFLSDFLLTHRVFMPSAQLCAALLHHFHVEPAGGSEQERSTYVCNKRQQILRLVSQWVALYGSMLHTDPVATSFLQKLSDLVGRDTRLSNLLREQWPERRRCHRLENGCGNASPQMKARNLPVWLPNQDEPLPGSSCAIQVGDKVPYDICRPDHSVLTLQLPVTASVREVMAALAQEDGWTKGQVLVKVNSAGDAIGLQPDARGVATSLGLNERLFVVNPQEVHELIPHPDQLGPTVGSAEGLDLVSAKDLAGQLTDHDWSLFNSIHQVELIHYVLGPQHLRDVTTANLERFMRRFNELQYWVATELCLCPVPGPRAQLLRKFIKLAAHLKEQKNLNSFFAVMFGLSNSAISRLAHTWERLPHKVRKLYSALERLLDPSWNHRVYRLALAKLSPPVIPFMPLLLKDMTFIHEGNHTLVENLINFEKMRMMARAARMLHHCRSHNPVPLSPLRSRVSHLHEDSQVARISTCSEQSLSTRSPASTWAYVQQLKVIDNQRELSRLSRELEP

[2] = target: Rap guanine nucleotide exchange factor 4 (Homo sapiens) (UniProt Q8WZA2); assay: Confirmatory qHTS for agonist of cAMP-regulated guanine nucleotide exchange factor 4 (EPAC2) (AID 1645884);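 note: nucleotide exchange releases bodipy-GDP from Rap1 and this lowers its fluorescence; nearly all actives have a fitted effect of over 65% in size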
Rap guanine nucleotide exchange factor 4 (Homo sapiens), sequence (Q8WZA2 whole entry, looked up): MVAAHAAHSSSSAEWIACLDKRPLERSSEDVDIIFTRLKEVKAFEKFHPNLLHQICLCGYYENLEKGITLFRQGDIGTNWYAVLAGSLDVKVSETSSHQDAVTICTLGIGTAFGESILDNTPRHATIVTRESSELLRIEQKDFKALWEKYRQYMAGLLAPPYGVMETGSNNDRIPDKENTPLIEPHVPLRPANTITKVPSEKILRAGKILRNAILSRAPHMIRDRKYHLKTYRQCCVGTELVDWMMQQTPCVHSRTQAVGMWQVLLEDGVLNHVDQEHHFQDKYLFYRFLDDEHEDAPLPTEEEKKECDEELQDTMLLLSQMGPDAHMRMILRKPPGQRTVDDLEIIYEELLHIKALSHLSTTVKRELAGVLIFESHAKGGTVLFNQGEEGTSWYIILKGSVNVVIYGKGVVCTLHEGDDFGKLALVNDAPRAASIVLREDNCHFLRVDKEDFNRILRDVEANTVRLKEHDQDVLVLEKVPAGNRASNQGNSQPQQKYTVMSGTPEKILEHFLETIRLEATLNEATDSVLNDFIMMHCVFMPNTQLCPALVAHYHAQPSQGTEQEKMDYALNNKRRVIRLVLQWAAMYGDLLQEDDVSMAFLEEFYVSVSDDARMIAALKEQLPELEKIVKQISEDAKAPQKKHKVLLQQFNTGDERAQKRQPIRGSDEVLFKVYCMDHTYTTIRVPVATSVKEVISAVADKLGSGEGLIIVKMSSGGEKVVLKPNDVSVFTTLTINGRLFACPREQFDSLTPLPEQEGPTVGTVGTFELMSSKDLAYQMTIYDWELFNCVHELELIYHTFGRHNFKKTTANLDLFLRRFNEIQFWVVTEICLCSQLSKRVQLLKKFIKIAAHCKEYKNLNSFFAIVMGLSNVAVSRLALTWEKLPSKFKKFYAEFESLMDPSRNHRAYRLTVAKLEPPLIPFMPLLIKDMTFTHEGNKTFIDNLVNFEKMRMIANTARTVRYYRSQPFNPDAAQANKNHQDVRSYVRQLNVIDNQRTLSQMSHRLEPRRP

[3] = target: Rap guanine nucleotide exchange factor 4 (Homo sapiens) (UniProt Q8WZA2); assay: Confirmatory qHTS for antagonist of cAMP-regulated guanine nucleotide exchange factor 4 (EPAC2) (AID 1645885); note: nearly all actives have a fitted effect of over 25% in size
[4] = target: Rap guanine nucleotide exchange factor 3 (Homo sapiens) (UniProt O95398); assay: Counterscreen qHTS for antagonist of cAMP-regulated guanine nucleotide exchange factor 3 (EPAC1) (AID 1645888);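 note: fluorescence loss as bound BODIPY-GDP is released from Rap1B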
In short: (§1)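 Rap1B–BODIPY-GDP (250 nM) with 50 uM GDP; compounds pin-transferred to 9.74 nM–152 uM final (activator) or from 7.32 nM upwards (inhibitor). Fluorescence Ex/Em 480/540 nm read at 5 and 30 min, then after adding cAMP or buffer, at room temperature.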

[5] = target: Rap guanine nucleotide exchange factor 3 (Homo sapiens) (UniProt O95398); assay: Counterscreen qHTS for agonist of cAMP-regulated guanine nucleotide exchange factor 3 (EPAC1) (AID 1645889); note: nearly all actives have a fitted effect of over 40% in size
In short: as §1

Measured: Potency

O=C(O)c1ccc(Nc2ncnc3ccccc23)cc1
inactive: all assays above

CC(=O)NC(c1ccco1)c1cc(Cl)c2cccnc2c1O (stereo not given)
inactive: all assays above
